# From PubChem BioAssay AID463173 (ICCB-Longwood Screening Facility, Harvard Medical School, 2010)
# About 1,700 (3.3%) of roughly 52,000 compounds were called active. What follows is part of a selection rich in actives, with near analogues and random picks from the rest. Unmarked numbers belong to inactive results. No stated cut-off is given here; in the data, active means survival mostly below about 52% (no sharp cut-off); inactive means mostly above about 56%.
# System: Wild type
# Assay: S. aureus survival, RN4220 and DeltatarO strains – OD600, teichoic acid synthesis inhibitors, primary screen (AID 463173)
# Details: S. aureus RN4220 wild type/DeltatarO growth, OD600, 18 h, hits give low values, screened at 18.75 µg/mL (by protocol)
row,SMILES,survival
1,Cc1c(-c2nsc(NC(=O)c3ccccc3)n2)nnn1-c1ccc(C(F)(F)F)c(Cl)c1,80%
2,O=C(NCc1ccccc1Br)c1ccc2c(c1)nc1n2CCOC1,-3% (active)
3,CCN1CCN(C(C)C(=O)NC(c2ccccc2)c2ccccc2)CC1 (stereo not drawn),113%
4,CCc1ccc(OC(C)c2nc(-c3ccc(-n4cccc4)cc3)no2)cc1 (stereo not drawn),-4% (active)
5,CCc1nc(-c2cc(S(=O)(=O)N3CCN(c4ccccc4OC)CC3)ccc2OC)no1,69%
6,Cc1ccccc1OCC(=O)Nc1sc2c(c1C(=O)OC(C)C)CCCC2,69%
7,CCOC(=O)c1ccccc1NC(=O)Cn1c(=O)n(-c2ccc(CC)cc2)c(=O)c2c(C)c(C(=O)N(C)C)sc21,-2% (active)
8,O=C(Nc1ccc(Cl)c(C(F)(F)F)c1)C1CCN(S(=O)(=O)c2cccc3nonc23)CC1,90%
9,COc1ccc(-c2noc(CC(=O)N(C)c3ccccc3F)n2)cc1,84%
10,O=S1(=O)C=C(Sc2nnnn2-c2ccccc2)c2ccccc21,-1% (active)
11,CS(=O)(=O)N(CC(=O)N1CCCC1)c1cccc(Cl)c1Cl,97%
12,Cc1cccc(NC(=O)CSc2nnc(C)c(=O)[nH]2)c1,101%
13,COc1ccc2c(Sc3ccccc3)c(C(=O)NCc3ccc(OC(C)C)cc3)[nH]c2c1,125%
14,CCn1cc(C(=O)Nc2ccccc2)c(=O)c2ccc(C)nc21,111%
15,CCc1cccc(CC)c1N(COC)C(=O)Cn1c(CC)nc2ccccc21,74%
16,CCc1cccc(NC(=O)c2ccc(NC(=O)N3CCSc4ncccc43)cc2)c1,-3% (active)
17,Cc1sc(-n2cccc2)c(C(C)NC(=O)Nc2cccc(C(F)(F)F)c2)c1C (stereo not drawn),6% (active)
18,CC(C)(C)C(=O)Nc1ccc2nc(SCCOc3ccccc3Cl)sc2c1,99%
19,CCc1ccccc1NS(=O)(=O)c1ccc2[nH]cc(C(=O)NC3CCCC3)c(=O)c2c1,42%
20,O=C(Nc1ccccc1Cl)c1ccc(F)c(S(=O)(=O)NCc2ccc(Cl)c(Cl)c2)c1,69%
21,O=C(Nc1cc(C(F)(F)F)ccc1Cl)c1cc(S(=O)(=O)NCc2ccccc2)ccc1F,14% (active)
22,CCCSCCCNC(=O)C1CCCN(C(=O)c2cnn(-c3ccccc3)c2-n2cccc2)C1 (stereo not drawn),107%
23,COc1ccc(-n2c(=O)c3sc4ccccc4c3n(Cc3ccccc3C)c2=O)cc1OC,89%
24,CCOc1ccc(NS(=O)(=O)c2ccc3[nH]cc(C(=O)N(C)Cc4ccccc4)c(=O)c3c2)cc1,1% (active)

row,SMILES,survival
1,COc1cccc(NC(=O)C2CC(=O)N(c3ccc(Br)cc3)C2)c1 (stereo not drawn),63%
2,CCN(CCCNC(=O)CN1N=C(c2ccccc2)CCC1=O)c1cccc(C)c1,136%
3,CCn1ccc2c(OCC(=O)Nc3ccc(C(C)=O)cc3)cccc2c1=O,53%
4,CCNC(=O)C1CCN(Cc2cc3ccccc3n2Cc2ccc(C)cc2)CC1,85%
5,COc1ccc(OC)c(S(=O)(=O)N2CC=C(c3c(C)n(CC(=O)N4CCCC4)c4ccccc34)CC2)c1,83%
6,COc1ccc(CCC(=O)NCc2nc3cccnc3n2Cc2ccc(F)cc2)cc1,123%
7,COc1cccc(NC(=O)c2cc3c(=O)n(Cc4cccnc4)ccc3nc2C)c1,78%
8,O=C(Nc1nnc(C2CCCC2)s1)C1CC1,105%
9,CCOC(=O)c1c(NC(=O)c2ccccc2C)sc2c1CCCC2,-8% (active)
10,Cc1ccc2nc(CSc3nnc(NC(=O)COc4ccccc4)s3)cc(=O)n2c1,63%
11,CSc1nc(C)cc(Nc2cccc(C(=O)O)c2)n1,87%
12,COc1ccc(N2CC3=C(C2=O)C(c2ccc(O)c(OC)c2)NC(=O)N3C)cc1 (stereo not drawn),71%
13,COc1ccc(C(=O)NNc2ncnc3c2cnn3-c2ccc(C)c(Cl)c2)cc1,73%
14,O=C(C1CCN(c2ncnc3c2nc2n3CCCCC2)CC1)N1CCN(c2ccccc2)CC1,71%
15,COc1ccc(C2=NS(=O)(=O)N(C)C(C(=O)Nc3cc(C)ccc3O)=C2)cc1OC,69%
16,COc1ccc(-c2cc(C(=O)Oc3cccc(C)c3C)c3ccccc3n2)cc1,12% (active)
17,CCOc1ccccc1CNC(=O)c1ccc(Cn2c(SCc3ccccc3)nc3cccnc32)cc1,69%
18,CCOc1ccc(N(CC(=O)Nc2ccccc2)S(C)(=O)=O)cc1,110%
19,COc1cccc(OC)c1C(=O)Nc1ccc(-c2nc3ncccc3o2)cc1,88%
20,Cc1cccc(N2CCN(c3c4c(nc5nncn35)CCC4)CC2)c1C,84%
21,COc1ccc(N2CCN(CC(O)COc3c(OC)cccc3OC)CC2)cc1 (stereo not drawn),81%
22,COc1ccccc1OC(C)C(=O)N1CCC(c2nc3ccccc3s2)CC1 (stereo not drawn),-2% (active)
23,COc1ccc(-c2cc(C(F)(F)F)nc(SCC(=O)NCc3ccc(F)cc3)n2)cc1,90%
24,Cc1ccc(NS(=O)(=O)c2ccc(-c3cc(C)no3)cc2)c(C)c1,101%

row,SMILES,survival
1,CCOc1ccc(-n2cc(-c3ccccc3)c3c(NCCc4ccccc4)ncnc32)cc1,74%
2,O=S(=O)(c1ccccc1)c1nc(-c2ccc(F)cc2)oc1NCc1ccccc1,84%
3,Cc1ccc(NC(=O)c2c(NC(=O)C(F)(F)F)sc3c2CCCCC3)cc1,-3% (active)
4,CCOC(=O)c1cccc(Nc2cc(-c3ccccc3)ncn2)c1,40%
5,COc1cc(NC(=O)C(CC(C)C)NS(=O)(=O)c2ccc3c(c2)oc(=O)n3C)c(C(=O)O)cc1OC (stereo not drawn),124%
6,COC(=O)CSc1nc(N)c(C#N)c(-c2ccccc2)c1C#N,112%
7,CCOC(=O)C1CCN(C(=O)c2cc3sc(C)cc3n2C)CC1,89%
8,CCCCc1ccc(NC(=O)CSc2nc3ccccc3nc2N2CCCCC2)cc1,41%
9,COc1ccc2c(c1)CCc1c(C(=O)Nc3c(C)nn(Cc4ccc(C)cc4)c3C)noc1-2,16% (active)
10,CCOC(=O)C1CCN(C(=O)c2ccc(-n3ccc4ccccc43)s2)CC1,71%
11,CCc1cccc(NC(=O)CN(C)S(=O)(=O)c2ccc3c(c2)CCCN3C(C)=O)c1,83%
12,CCN(CC)CC(=O)Nc1nc2ccc(OC)cc2s1,103%
13,CC(C)OCCCn1c(=O)c2ccccc2n2c(-c3cc(Cl)ccc3O)nnc12,94%
14,CC(NC(=O)c1ccc(CSc2nc3ccncc3n2Cc2ccc(F)cc2)cc1)c1ccccc1 (stereo not drawn),92%
15,COc1ccc(C(=O)NCc2nc(-c3cccc(C)c3)no2)cc1OC,113%
16,O=C(NC1CCCC1)c1ccc(CSc2nc3cccnc3n2Cc2ccc(F)cc2)cc1,45%
17,Cc1nn(CC(=O)NCc2ccc(N(C)C)cc2)c(=O)c2c(C)n(-c3ccc(Cl)cc3)nc12,95%
18,Clc1ccccc1Cn1c(-c2cccs2)nc2ccccc21,-3% (active)
19,O=C(CCCCn1c(=O)c2ccccc2n(Cc2cccc(Cl)c2)c1=O)NCc1ccc2c(c1)OCO2,98%
20,COc1ccccc1OCCn1c(COc2cc(C)ccc2C)nc2ccccc21,87%
21,COc1cc(C(=O)OCn2c(=O)oc3ccccc32)cc(OC)c1OC,101%
22,O=C(NCc1ccc2c(c1)CCN2C(=O)c1ccc(F)cc1)c1cc2ccccc2[nH]1,99%
23,COc1ccc2c(c1)c1c(c(=O)n(CCc3ccccc3)c(=O)n1Cc1ccc(F)cc1)n2C,1% (active)
24,Cc1nn(CCC(=O)NCc2ccc(Cl)cc2)c(=O)c2nn(-c3ccccc3)c(C)c12,-3% (active)

row,SMILES,survival
1,O=C(CSc1c2c(nc3cc(Cl)ccc13)CCCC2)N1CCN(c2ccccc2F)CC1,69%
2,Cc1ccc(C(=O)N2CCCCC2)cc1NC(=O)c1nsc2ccccc12,-6% (active)
3,Cc1ccc(NC(=O)N2CCC(CN3CCC(C)CC3)CC2)cc1F,82%
4,CN(Cc1nc(-c2ccc(Cl)cc2)no1)S(=O)(=O)c1ccccc1,82%
5,CN(C)c1ccc(N/C=C(\C#N)c2nc3ccccc3[nH]2)cc1,118%
6,CCCS(=O)(=O)NCCc1sc2nc(-c3ccc(Cl)cc3)nn2c1C,81%
7,COc1ccc(CNC(=O)c2cc3sccc3n2Cc2ccc(C)cc2)cc1,91%
8,O=C(CSC1=Nc2ccccc2N=C(c2ccc(F)cc2)C1)Nc1ccc(Cl)cc1,92%
9,N=c1n(CCN2CCCCC2)c2ccccc2n1CC(O)COc1ccccc1 (stereo not drawn),144%
10,CCc1ccc(NC(=O)Cn2c(=O)n(CCCC(=O)NCc3ccccc3Cl)c(=O)c3ccccc32)cc1,136%
11,CCn1c(CC(=O)Nc2ccccc2)n[nH]c1=S,107%
12,COCCCNC(=O)c1[nH]c2ccccc2c1Sc1ccc(C)cc1,81%
13,CCc1ccc(NC(=O)CSc2nc3c(sc4ccccc43)c(=O)n2CCN(CC)CC)cc1,73%
14,CCC(=O)N1CCc2cc(S(=O)(=O)NC(CC(C)C)C(=O)NCCc3ccccc3)ccc21 (stereo not drawn),127%
15,O=c1c2ccccc2n(Cc2c(F)cccc2Cl)c(=O)n1CCc1ccccc1,83%
16,COc1ccc(CC(=O)NCCc2csc(-c3cccc(C)c3)n2)cc1,74%
17,CCN1CCN(c2c(S(=O)(=O)c3ccc(OC)cc3)cnc3cc(OC)c(OC)cc23)CC1,77%
18,CC(C)(C)OC(=O)N1CCC(c2nnc(SCc3ccccc3Cl)o2)CC1,-2% (active)
19,CC(=O)c1cccc(NC(=O)C2CCN(S(=O)(=O)c3ccc4[nH]c(=O)ccc4c3)CC2)c1,75%
20,Cc1ccc(S(=O)(=O)NCC(c2ccc(N(C)C)cc2)N2CCCC2)cc1 (stereo not drawn),88%
21,COc1ccccc1-c1nc(S(=O)(=O)c2ccccc2)c(N2CCC(C)CC2)o1,-5% (active)
